Compound activity from PubChem.
Compounds with a hit are over-represented: about 21% of the library has one in this group of screens.
Shiga toxin inh: blocks Shiga toxin action in Vero cells | hit rate 9.2% among 290,000 | Vero cells, Shiga toxin protein synthesis inhibition reporter | inhibition, % at 38.7 µM | AID 2315; in the data active = inhibition mostly above about 28%, no sharp cut-off; inactive = mostly below about 43%; also: 0% is about no effect
Pf growth 96h: P. falciparum growth inhibition at 96 hours | P. falciparum luciferase reporter growth, 96 h | Potency, µM (doses to about 28.7 µM), without a hit: top-dose activity change, negative = inhibition, most hits filed as inhibitors | hit rate 6.9% among 320,000; also: potency is read from the fitted curve at half-maximal effect; % is scaled to controls: 0 for no effect and ±100 for the full control effect
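Compounds incubated with erythrocytes infected by luciferase-expressing P. falciparum (2% hematocrit, 0.05% parasitemia final) for 96 hours, 37 C in 5% CO2. Growth inhibition scored as decreased luciferase luminescence.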
Pf growth 48h: inhibits P. falciparum growth in the first generation, 48 h | Potency, µM (top dose mostly 28.7 µM), for the others: at the highest dose activity change, negative = inhibition, most hits filed as inhibitors | P. falciparum luciferase growth in erythrocytes, 48 h | hit rate 5.9% among 310,000 | AID 504832; also: potency is read from the fitted curve at half-maximal effect; % is scaled to controls: 0 for no effect and ±100 for the full control effect
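In quantitative HTS format, infected erythrocytes bearing luciferase-reporter parasites were treated for a single generation at 37 C. Luminescence after adding detection reagent served as the growth measure.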
HCV inh: blocks hepatitis C virus; Huh7.5.1 HCVcc-Cre infection, luciferase reporter, 44 h; Potency, µM (doses to about 41.8 µM), for inactives: at the top dose activity change, negative = inhibition, most hits filed as inhibitors; hit rate 3.4% among 340,000; AID 651820; also: potency is read from the fitted curve at half-maximal effect; % is scaled to controls: 0 for no effect and ±100 for the full control effect
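A cell-based infection assay in which seeded cells (1,000 per well) receive test compound after 4 h, are inoculated with HCVcc-Cre at approximately 0.5 moi, and are incubated 44 h before luminescence detection.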
HCMV antiviral: blocks human cytomegalovirus replication. activity change, negative = inhibition, % at 57.5 µM. hit rate 4.5% among 410,000. HFF cells, HCMV-luciferase reporter, 72 h; hits give low values. AID 1259415; in the data active = activity change below about -60%; inconclusive = no clear call, values can overlap the other calls; inactive = above about -39%; also: % is scaled to controls: 0 for no effect and ±100 for the full control effect
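Screen run at 2 compound doses on HFFs infected with reporter HCMV, MOI 1 PFU/cell. Luciferase activity from cell lysates at 72 h post infection gave inhibition relative to buffer-only and Salinomycin wells.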
CHX counter: counter-screen for Shiga toxin inhibitors: cycloheximide protein synthesis inhibition; cell reporter, cycloheximide protein synthesis inhibition counterscreen; hit rate 12% among 300,000; max response, %; in the data active = max response mostly above about 13%, no sharp cut-off; inactive = mostly below about 14%; also: read at 38.3 µM for the half of the compounds with a filed dose; 0% is about no effect
Starred values were filed as active, the others as inactive. Unless noted, calls follow the shape of the dose curve; as a rule, active = well fitted inhibition curve with a large enough effect; inconclusive = small, poorly fitted or top-dose-only effect, or another doubt; inactive = no such curve, though single readings can be large or run the other way.

CSc1ncc(CN2CCc3c([nH]c4ccccc34)C2c2cccc(C)n2)cn1 (stereo not drawn) was read as Shiga toxin inh 17.6, Pf growth 96h inconclusive, Pf growth 48h inconclusive, HCV inh -23.9%, HCMV antiviral 0.0 and CHX counter -3.5.
Screening C=C(C)CNC(=S)N/N=C/c1ccc(NC(C)=O)cc1 returned Shiga toxin inh 10.8, Pf growth 96h 7.4%, Pf growth 48h 0.0%, HCV inh -3.6%, HCMV antiviral -13.6 and CHX counter -2.6.
`O=C1C2CCCN2C(=S)N1c1cc(Cl)ccc1Cl` (stereo not drawn) gave Pf growth 96h inconclusive, Pf growth 48h inconclusive, HCV inh -2.5% and HCMV antiviral -34.2.
`Cc1onc(-c2ccccc2)c1C(=O)NC(=S)NNC(=O)c1cccnc1` gave Shiga toxin inh 9.8, Pf growth 96h inconclusive, Pf growth 48h 22.4%, HCV inh -15.4%, HCMV antiviral 3.8 and CHX counter -5.0.
Screening O=C(C(=O)c1ccc(O)cc1)c1ccccc1 returned Shiga toxin inh 17.1, Pf growth 96h 226.7%, Pf growth 48h 2.0%, HCV inh 4.8%, HCMV antiviral -2.3 and CHX counter 2.1.
For O=C(Cn1ccn(-c2ccc(F)c(F)c2)c(=O)c1=O)NCc1ccccc1 the results were HCMV antiviral -11.8.
Screening CS(=O)(=O)N(CC(=O)N1CCc2ccccc2C1)c1cccc(F)c1 returned Shiga toxin inh -2.9, Pf growth 96h 1.9%, Pf growth 48h -2.3%, HCV inh 6.0%, HCMV antiviral -15.8 and CHX counter 2.0.
O=C1C(C=NC2CC2)=C(O)c2ccccc21 was read as Shiga toxin inh 56.6*, Pf growth 96h 13.1µM*, HCV inh 7.1%, HCMV antiviral 60.9 and CHX counter 37.1*.
CO/N=C/C(c1ncc(C(F)(F)F)cc1Cl)S(=O)(=O)c1ccccc1 (stereo not drawn) was read as Shiga toxin inh 12.4, Pf growth 96h 9.28µM*, Pf growth 48h 10.4µM*, HCV inh 14.6%, HCMV antiviral 42.9 and CHX counter -1.4.
CC(C)(C)c1cc(C(=O)NNC(=O)Nc2cccc(Cl)c2)n(Cc2ccccc2)n1 was read as Shiga toxin inh -6.7, Pf growth 96h 9.28µM*, Pf growth 48h inconclusive, HCV inh inconclusive, HCMV antiviral -5.0 and CHX counter -1.4.
For COc1ccc(S(=O)(=O)Nc2ccc3c(c2)C(=O)N([C@H](C)CO)C[C@H](C)[C@@H](CN(C)S(=O)(=O)c2c(C)noc2C)O3)cc1 the results were HCV inh inconclusive and HCMV antiviral 6.4.
`Cc1ccc(NC(=O)Cn2cccc2)cc1C` gave Shiga toxin inh 33.1, Pf growth 96h 0.0%, Pf growth 48h 0.0%, HCV inh -28.5%, HCMV antiviral inconclusive and CHX counter 15.1*.
Screening COc1ccc(NC(=O)Nc2ccc3nccnc3c2)cc1 returned Shiga toxin inh 79.8, Pf growth 96h inconclusive, Pf growth 48h 103.9%, HCV inh -10.3%, HCMV antiviral 2.8 and CHX counter 22.4*.
`Cc1cc(C)cc(NC(=O)C2COc3ccccc3O2)c1` (stereo not drawn) gave HCMV antiviral -14.4.
`CCOc1ccc(N(CC(=O)NCC2CCCO2)C(=O)CCC(=O)Nc2nccs2)cc1` (stereo not drawn) gave Shiga toxin inh -18.8, Pf growth 96h 49.7%, Pf growth 48h 4.6%, HCV inh 22.4µM*, HCMV antiviral -26.3 and CHX counter -2.8.
For Cc1cc2c(cc1C)NC(CC(=O)Nc1ccccc1SC(F)(F)F)C(=O)N2 (stereo not drawn) the results were HCMV antiviral 1.0.
For O=C(c1ccccc1Cc1ccccc1)N1CCN(S(=O)(=O)c2ccccc2[N+](=O)[O-])CC1 the results were Pf growth 96h 13.1µM*, Pf growth 48h inconclusive, HCV inh 17.5% and HCMV antiviral -26.8.
For CCCc1cc(=O)oc2cc(OCC(=O)NCCc3c[nH]c4ccc(OC)cc34)ccc12 the results were Shiga toxin inh -1.8, Pf growth 96h inconclusive, Pf growth 48h -41.6%, HCV inh 17.8µM*, HCMV antiviral -5.4 and CHX counter 2.2.
CC1CCC(C(C)C)C(OC(=O)C[n+]2cc(-c3ccc(Cl)cc3)n3c2CCCCC3)C1 (stereo not drawn) was read as Shiga toxin inh 17.8, Pf growth 96h 2.94µM*, Pf growth 48h 2.94µM*, HCV inh -16.7%, HCMV antiviral -96.9* and CHX counter 0.4.
Screening COC(=O)/C(=N/Nc1cccc(C)c1)N1CCCc2ccccc21 returned Shiga toxin inh 42.9, Pf growth 96h 0.0%, Pf growth 48h -57.0%, HCV inh 32.6%, HCMV antiviral 17.1 and CHX counter 18.9*.
